Assay outcomes deposited in PubChem by National Center for Advancing Translational Sciences (NCATS).
RORg inh: inhibitors of mouse ROR gamma transcriptional activity; 310,000 tested, 5.4% active; Drosophila S2 Gal4-RORgamma UAS-luciferase reporter, 20 h; Potency, µM (top dose mostly 53.6 µM), most hits filed as inhibitors; further: nearly all actives have a fitted effect of over 60% in size
Target sequence (P51450 whole entry, looked up, the tested form may be a part): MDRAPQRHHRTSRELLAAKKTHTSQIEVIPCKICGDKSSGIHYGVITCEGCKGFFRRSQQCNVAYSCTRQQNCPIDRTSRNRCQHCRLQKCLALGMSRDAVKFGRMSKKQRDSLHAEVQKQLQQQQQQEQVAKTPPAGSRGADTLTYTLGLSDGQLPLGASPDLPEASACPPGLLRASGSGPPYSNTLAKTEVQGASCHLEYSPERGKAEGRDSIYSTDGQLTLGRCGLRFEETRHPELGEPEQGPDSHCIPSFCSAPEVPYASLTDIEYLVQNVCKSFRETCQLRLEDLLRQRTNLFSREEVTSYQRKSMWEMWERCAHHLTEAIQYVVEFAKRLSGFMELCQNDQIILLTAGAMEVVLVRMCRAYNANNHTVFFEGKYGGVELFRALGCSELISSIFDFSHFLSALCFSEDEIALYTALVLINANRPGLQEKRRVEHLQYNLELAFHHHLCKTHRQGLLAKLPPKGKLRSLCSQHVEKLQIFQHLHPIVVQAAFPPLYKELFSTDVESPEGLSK
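Luminescence from a UAS-regulated Photinus luciferase reporter in stably transfected Drosophila Schneider cells is measured; decreased signal marks ROR gamma inhibition. Fusion expression is induced by 700 uM copper sulfate for 20 hr.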
Tau fluor cs: counter-screen for tau fibril formation inhibitors; tau K18 P301L Alexa594 fluorescence, heparin fibrillization; Potency, µM (series often up to 57.7 µM); 280,000 tested, 0.93% active; further: nearly all actives have a fitted effect of over 55% in size
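Human tau K18 P301L (15 uM unlabeled, 0.24 uM Alexa 594-labeled) in 100 mM sodium acetate pH 7 with 20 uM heparin, 6 hr at 37 C. ThT 30 uM added, 1 hr ambient; Alexa 594 FP and total fluorescence read at 555/632 nm.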
VP16 counter: Gal4-VP16 reporter inhibition counter-screen; Potency, µM (top dose mostly 53.6 µM), most hits filed as inhibitors; Drosophila S2 Gal4-VP16 UAS-luciferase, luminescence, 20 h; 310,000 tested, 3.5% active; AID 2546;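 further: Gal4-VP16 expression switched on by copper sulfate through the metallothionein promoter; nearly all actives have a fitted effect of over 50% in size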
Tau fibril FP: blocks human tau fibril formation measured by polarization; P10636; K18 P301L tau heparin fibrillization, Alexa594 FP, 6 h; Potency, µM (series often up to 57.7 µM), usual class: inhibitors; 280,000 tested, 0.39% active; further: nearly all actives have a fitted effect of over 55% in size
Target sequence (P10636 561-689 P618L limits assumed): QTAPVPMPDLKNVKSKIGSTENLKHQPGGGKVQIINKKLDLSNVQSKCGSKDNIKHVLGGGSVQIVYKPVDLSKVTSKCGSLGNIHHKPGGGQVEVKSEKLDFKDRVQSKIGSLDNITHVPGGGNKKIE
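FP of Alexa 594-tau after heparin (20 uM) induction. Substrate: human K18 P301L, 15 uM unlabeled, 0.24 uM labeled. Buffer 100 mM sodium acetate pH 7. 6 hr, 37 C.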
Tau ThT inhib: blocks human tau fibril formation measured by thioflavin T; P10636; 270,000 tested, 2.1% active; recombinant tau K18 P301L (four-repeat tau fragment), heparin-induced fibrillization, ThT fluorescence; Potency, µM (highest dose often 57.4 µM), actives largely listed as inhibitors; further: nearly all actives have a fitted effect of over 55% in size
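In this qHTS, human K18 P301L tau is incubated with compound and heparin for 6 hr at 37 C, and Thioflavin T fluorescence then reports fibril load.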
A number is an active result; [ ] = remark or other dose. Sampled rows, rich in hits. Any-hit rate of the full collection: about 7.3%. The call rests on the fitted dose curve; in most records, active means well fitted curve in the direction sought with a large enough effect; inconclusive means small, poorly fitted or top-dose-only effect, or another doubt; inactive means no such curve, though single readings can be large; an effect the other way counts as inactive or inconclusive.

`Brc1ccc(-c2cn3nc4c(nc3n2)CCCC4)cc1` gave RORg inh inconclusive, Tau fluor cs inconclusive, VP16 counter inconclusive, Tau fibril FP inconclusive and Tau ThT inhib 17.8µM.
CCOC(=O)CSc1nc(N)c(C#N)c(-c2ccc(OCC)cc2)c1C#N was read as RORg inh inactive, Tau fluor cs inactive, VP16 counter inactive, Tau fibril FP inactive and Tau ThT inhib inactive.
CCOC(=O)c1cccc2c1-c1ccccc1/C2=N/O was read as RORg inh inactive, Tau fluor cs inconclusive, VP16 counter inconclusive, Tau fibril FP inconclusive and Tau ThT inhib inactive.
CC(C)c1ccc(NC(=S)N2CCCC2)cc1 was read as RORg inh 10µM and VP16 counter inconclusive.
`COc1ccc(S(=O)(=O)Nc2ccc(F)c(Cl)c2)cc1OC` gave RORg inh inactive, Tau fluor cs inactive, VP16 counter 7.08µM, Tau fibril FP inactive and Tau ThT inhib inactive.
`CC1(C)CC[C@]2(C(=O)O)CC[C@@]3(C)C(=CCC4[C@@]5(C)CCC(O)C(C)(C)C5CC[C@@]43C)C2C1` (some centres undefined) gave RORg inh inactive, Tau fluor cs inactive, VP16 counter inactive, Tau fibril FP inactive and Tau ThT inhib inactive.
`COc1ccc(-c2[nH]c(-c3cccc(OC)c3)nc2SCC(=O)Nc2ccc3c(c2)OCO3)cc1` gave Tau fluor cs 6.3µM[quencher], Tau fibril FP inactive and Tau ThT inhib inconclusive.
For CC(Oc1ccccc1F)C(=O)N1CCC(c2nc3ccccc3o2)CC1 (centres undefined) the results were Tau fluor cs inactive, Tau fibril FP inactive and Tau ThT inhib inactive.
For Cc1ccc(NC(=O)Cn2c(=O)n(Cc3ccc(C(=O)NCc4ccc5c(c4)OCO5)cc3)c(=O)c3ccccc32)cc1 the results were Tau fluor cs inactive, Tau fibril FP 32µM and Tau ThT inhib inactive.
For Cn1cc(-c2ccccc2C(=O)O)c(=O)c2cc(Cl)ccc21 the results were RORg inh inactive and VP16 counter inactive.
COc1ccc(NC(=O)c2cnc(N3CCCCC3)c3ccccc23)cc1Cl was read as Tau fluor cs inconclusive, Tau fibril FP inactive and Tau ThT inhib inactive.
`CCC(O)CNc1nc(-n2nc(C)cc2C)nc2sc3c(c12)CCCC3` (centres undefined) gave RORg inh 2.5µM, Tau fluor cs inactive, VP16 counter inconclusive, Tau fibril FP inactive and Tau ThT inhib inactive.
Screening O=C(Nc1ccc(F)c(F)c1)C1CCCN1S(=O)(=O)c1cccc2nsnc12 (centres undefined) returned Tau fluor cs inactive, Tau fibril FP inactive and Tau ThT inhib inactive.
`Cc1ccc(-c2ccc(=O)n(CCC(=O)N3CCN(c4cccc(C)c4)C(C)C3)n2)cc1` (centres undefined) gave RORg inh inactive and VP16 counter inactive.
`CCOc1ccc(C(=O)NC(=S)Nc2cc(C)ccn2)cc1[N+](=O)[O-]` gave RORg inh inactive, Tau fluor cs inactive, VP16 counter inactive, Tau fibril FP inactive and Tau ThT inhib inactive.
For CCC(C)(C)c1ccc(Oc2ccc(N)cc2)cc1 the results were RORg inh inactive, Tau fluor cs inconclusive, VP16 counter 7.94µM, Tau fibril FP inactive and Tau ThT inhib inactive.
`CCN(CC)CCNC(=O)c1c(C)oc2ncnc(N3CCOCC3)c12` gave Tau fluor cs inactive, Tau fibril FP inactive and Tau ThT inhib inactive.
`Cn1c(=O)c2c(nc(CN3CCN(Cc4ccccc4)CC3)n2CCN2CCOCC2)n(C)c1=O` gave RORg inh 1.58µM, Tau fluor cs inactive, VP16 counter inactive, Tau fibril FP inactive and Tau ThT inhib inactive.
For CCN(CC(=O)Nc1sc2c(c1C#N)CCCC2)Cc1nc2ccccc2c(=O)[nH]1 the results were RORg inh 5.6µM, Tau fluor cs inactive, VP16 counter inconclusive, Tau fibril FP inactive and Tau ThT inhib inactive.
Screening COc1ccc(Nc2cc(C(=O)NCCCN3CCN(c4ccc(OC)cc4)CC3)c3ccccc3n2)cc1 returned Tau fluor cs 3.98µM[quencher], Tau fibril FP inactive and Tau ThT inhib 14.1µM.
For O=C(O)COc1ccc(/C=N/NC(=O)c2ccc(-c3csc(Nc4ccc(Cl)cc4)n3)cc2)cc1 the results were RORg inh inactive, Tau fluor cs inconclusive, VP16 counter inactive, Tau fibril FP inactive and Tau ThT inhib inconclusive.
COc1ccc(C(=O)Oc2ccc(/C=N/O)cc2)cc1 was read as RORg inh 11.2µM, Tau fluor cs inactive, VP16 counter 11.2µM, Tau fibril FP inactive and Tau ThT inhib inconclusive.
FC(F)(F)c1cnc(NNC(=S)Nc2ccc(Cl)cc2)c(Cl)c1 was read as RORg inh 5.6µM, Tau fluor cs inconclusive, VP16 counter 7.9µM, Tau fibril FP inactive and Tau ThT inhib inconclusive.
`COc1cc(OC)cc(-c2nnc3n2N=C(c2c(OC)cccc2OC)CS3)c1` gave RORg inh inactive and VP16 counter inactive.
For O=C(/C=C/C(=O)Oc1ccccc1C(=O)O)Oc1ccccc1C(=O)O the results were RORg inh inactive, Tau fluor cs inactive, VP16 counter inactive, Tau fibril FP 25.1µM and Tau ThT inhib 25.1µM.
`Cc1ccc(-c2cc(C(=O)Nc3cc(C)ccc3C)[nH]n2)c(O)c1` gave RORg inh inactive, Tau fluor cs inactive, VP16 counter inactive, Tau fibril FP inactive and Tau ThT inhib inactive.
`CCCCNC(=O)c1nn2c(C(F)(F)F)cc(-c3ccc(OC)cc3)nc2c1Br` gave RORg inh inconclusive and VP16 counter inactive.
Screening Cc1ccsc1C(=O)Nc1nccs1 returned RORg inh 11.2µM and VP16 counter inconclusive.
`C=COCCNC(=S)Nc1cccc(Cl)c1` gave RORg inh 6.31µM, Tau fluor cs inactive, VP16 counter inconclusive, Tau fibril FP inactive and Tau ThT inhib inactive.
CCOc1ccc(N=Nc2c(C)noc2C)cc1 was read as RORg inh inactive, Tau fluor cs inactive, VP16 counter inactive, Tau fibril FP inactive and Tau ThT inhib 16µM.
Screening c1csc(CCNc2ncnc3sc4c(c23)CCC4)c1 returned RORg inh inactive, Tau fluor cs inactive, VP16 counter 11µM, Tau fibril FP inactive and Tau ThT inhib inconclusive.
`CN(C)/N=C/C=C1\CC/C(=C\c2ccc(Br)cc2)C1=O` gave RORg inh inactive, Tau fluor cs inconclusive, VP16 counter inactive, Tau fibril FP inactive and Tau ThT inhib 0.891µM.
`O=C(CSc1nccn1Cc1ccc(F)cc1)Nc1ccc2c(c1)OCCO2` gave Tau fluor cs inactive, Tau fibril FP inactive and Tau ThT inhib inactive.
Screening Cc1cnn(CCC(=O)NNC(=S)Nc2cccc(Cl)c2)c1 returned RORg inh 0.35µM, Tau fluor cs inactive, VP16 counter inconclusive, Tau fibril FP inactive and Tau ThT inhib inactive.
For O=c1c2ccccc2nc2c3ccccc3c(NCCN3CCOCC3)nn12 the results were RORg inh 13µM, Tau fluor cs inactive, VP16 counter 20µM, Tau fibril FP inactive and Tau ThT inhib inactive.
